{"source": "PubChem BioAssay", "key": {"[1]": {"experiment": "resazurin metabolic signal in HepG2 cells – cell-based, resazurin fluorescence, 24 h, PK04 Diversity Set, profiling panel (AID 1172)", "settings": "HepG2 viability, higher = more signal"}, "[2]": {"experiment": "budding yeast growth changes without added modifier – OD600, strain BY4716, 24 h, basal condition, primary screen (AID 1173)", "settings": "S. cerevisiae BY4716 growth, OD600, 24 h; higher = more signal, called active from +8 up or from −8 down"}, "[3]": {"experiment": "viability profiling in MM1S myeloma cells – cell-based, resazurin fluorescence, basal, 24 h, PK04 Diversity Set, profiling panel (AID 1174);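 also: MM1S multiple myeloma cell line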", "settings": "higher = more signal, called active from +8 up or from −8 down"}, "[4]": {"biological_target": "Dihydroorotate dehydrogenase (quinone), mitochondrial (Plasmodium falciparum (isolate 3D7)) (UniProt Q08210)", "sequence (Q08210 whole entry, looked up)": "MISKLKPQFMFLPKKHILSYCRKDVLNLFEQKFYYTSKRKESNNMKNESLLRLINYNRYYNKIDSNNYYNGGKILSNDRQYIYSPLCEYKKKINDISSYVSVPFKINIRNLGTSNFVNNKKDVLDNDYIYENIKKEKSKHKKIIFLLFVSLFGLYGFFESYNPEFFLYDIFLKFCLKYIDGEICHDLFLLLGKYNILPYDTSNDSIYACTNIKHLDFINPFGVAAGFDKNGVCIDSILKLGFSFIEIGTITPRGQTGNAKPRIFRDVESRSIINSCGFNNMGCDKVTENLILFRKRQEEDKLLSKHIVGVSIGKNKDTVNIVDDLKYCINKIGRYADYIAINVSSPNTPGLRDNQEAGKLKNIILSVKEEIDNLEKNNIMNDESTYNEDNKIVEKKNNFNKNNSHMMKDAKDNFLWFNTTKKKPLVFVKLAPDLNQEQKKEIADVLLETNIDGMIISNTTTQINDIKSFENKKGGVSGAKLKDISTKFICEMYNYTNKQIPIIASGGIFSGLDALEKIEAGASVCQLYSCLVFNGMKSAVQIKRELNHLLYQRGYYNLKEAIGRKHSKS", "experiment": "inhibition of P. falciparum DHODH – biochemical, C-terminal His tag, absorbance 600 nm, primary screen (AID 1175);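 also: recombinant parasite enzyme with a five histidine tag at its C terminus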", "settings": "PfDHODH enzyme, DCIP absorbance 600 nm; higher = more signal, called active from +8 up or from −8 down"}, "[5]": {"experiment": "inhibition of PAO1 biofilm formation – strain PAO1, LB-PBS medium, absorbance 600 nm, primary screen (AID 1176)", "settings": "P. aeruginosa PAO1 growth/biofilm, A600, 12 h; higher = more signal"}, "[6]": {"experiment": "growth modulation of vineyard yeast isolate – strain RM11-1a, OD600, basal, 24 h, primary screen (AID 1177);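 also: cultures grown under basal conditions with no added stressor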", "settings": "S. cerevisiae RM11-1a growth, OD600, 24 h; higher = more signal, called active from +8 up or from −8 down"}, "[7]": {"experiment": "growth of efflux-deficient E. coli DRC39 – strain DRC39, OD650, 24 h, E. coli filamentation inducers, primary screen (AID 1178);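 also: growth measured as culture turbidity by optical density at 650 nm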", "settings": "E. coli DRC39 acrAB, higher = more signal, called active from +8 up or from −8 down"}, "[8]": {"experiment": "growth of efflux-deficient E. coli DRC39 – strain DRC39, OD650, 48 h, E. coli filamentation inducers, primary screen (AID 1179);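 also: screen aims at cell division blockers that make cells filament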", "settings": "E. coli DRC39 delta-acrAB growth, higher = more signal, called active from +8 up or from −8 down"}, "[9]": {"experiment": "viability profiling in RPMI8226 myeloma cells – cell-based, resazurin fluorescence, basal, 24 h, PK04 Diversity Set, profiling panel (AID 1180);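 also: RPMI8826 multiple myeloma cell line at 5000 cells per well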", "settings": "higher = more signal"}, "[10]": {"biological_target": "E3 ubiquitin-protein ligase XIAP (Homo sapiens) (UniProt P98170)", "sequence (P98170 whole entry, looked up)": "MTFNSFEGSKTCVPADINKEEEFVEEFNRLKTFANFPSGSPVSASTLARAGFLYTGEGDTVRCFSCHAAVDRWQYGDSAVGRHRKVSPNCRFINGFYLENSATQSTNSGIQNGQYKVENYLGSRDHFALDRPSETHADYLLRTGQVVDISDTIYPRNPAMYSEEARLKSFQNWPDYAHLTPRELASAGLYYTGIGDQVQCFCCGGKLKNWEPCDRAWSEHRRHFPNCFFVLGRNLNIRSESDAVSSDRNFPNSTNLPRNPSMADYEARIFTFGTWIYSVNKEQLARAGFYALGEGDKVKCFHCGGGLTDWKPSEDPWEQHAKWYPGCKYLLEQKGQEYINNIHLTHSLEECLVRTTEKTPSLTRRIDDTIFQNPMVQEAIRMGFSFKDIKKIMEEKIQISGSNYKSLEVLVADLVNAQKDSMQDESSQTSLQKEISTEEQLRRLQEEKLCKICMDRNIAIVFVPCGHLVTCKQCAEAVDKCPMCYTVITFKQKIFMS", "experiment": "small molecules binding XIAP protein – biophysical, small-molecule microarray, fluorescence 635 nm, primary screen (AID 1181);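 also: score merges 667 nm emission and signal to noise over triplicate slides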", "settings": "higher = more signal"}, "[11]": {"tested_on": "XIP peptide (Xip251-270) binding", "experiment": "XIP fragment 251-270 binding compounds – biochemical, small-molecule microarray, fluorescence 635/667 nm, 0.1 µg/mL protein, primary screen (AID 1182)", "settings": "fluorescent protein binding, 635 nm, higher = more signal, called active from +8 up or from −8 down"}, "XIP peptide (Xip251-270)": {"tested_on": "XIP peptide (Xip251-270)", "experiment": "compounds binding XIP fragment 251-270 – biochemical, small-molecule microarray, fluorescence 635/667 nm, 0.5 µg/mL protein, primary screen (AID 1183)", "settings": "fluorescence 635 nm, higher = more signal"}, "[12]": {"experiment": "blood-stage malaria parasite viability loss – strain 3D7, DAPI fluorescence, 100 nL, primary screen (AID 1184);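 also: parasites grown inside human red blood cells in medium with human serum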", "settings": "P. falciparum 3D7 growth, 3 d, higher = more signal"}, "[13]": {"biological_target": "Homeobox protein Hox-A13 (Mus musculus) (UniProt Q62424)", "sequence (Q62424 whole entry, looked up)": "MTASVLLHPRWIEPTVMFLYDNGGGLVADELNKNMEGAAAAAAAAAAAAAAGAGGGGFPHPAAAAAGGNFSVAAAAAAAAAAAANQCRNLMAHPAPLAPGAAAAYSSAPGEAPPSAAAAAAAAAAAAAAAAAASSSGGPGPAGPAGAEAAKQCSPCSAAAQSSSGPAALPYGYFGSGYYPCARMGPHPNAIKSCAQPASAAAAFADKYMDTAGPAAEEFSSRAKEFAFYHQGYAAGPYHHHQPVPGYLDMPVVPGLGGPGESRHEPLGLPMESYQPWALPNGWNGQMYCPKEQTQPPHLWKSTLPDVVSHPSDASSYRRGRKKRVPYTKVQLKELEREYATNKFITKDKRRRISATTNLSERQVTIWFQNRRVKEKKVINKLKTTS", "experiment": "disruptors of Hoxa13 oligonucleotide interaction – biochemical, fluorescence polarization, labeled oligonucleotide, primary screen (AID 1185)", "settings": "Hoxa13:DNA binding, 15 min, higher = more signal, called active from +8 up or from −8 down"}, "[14]": {"experiment": "blockers of DNA damage checkpoint Chk1 activation – imaging, HeLa, hydroxyurea, phospho-Chk1 antibody, percent positive cells, primary screen (AID 1186)", "settings": "hydroxyurea-induced phospho-Chk1 immunofluorescence imaging, higher = more signal"}, "[15]": {"experiment": "blockers of DNA damage checkpoint Chk1 activation – imaging, HeLa, hydroxyurea, phospho-Chk1 nuclear intensity, primary screen (AID 1187)", "settings": "hydroxyurea-induced phospho-Chk1 immunofluorescence imaging, higher = more signal"}}, "note": "The source made the active and inactive calls. Unless noted, no rule for the calls is given here.", "data": [{"smiles": "C=CCN1C(=O)[C@]2(CC=C)N=C(c3ccc(OCCCO)cc3)O[C@@H]2c2ccccc21", "values": [{"measurement": "z-score", "setting": "[1]", "value": -0.956}, {"measurement": "z-score", "setting": "[2]", "value": "-2.51 (inactive)"}, {"measurement": "z-score", "setting": "[3]", "value": "-3.23 (inactive)"}, {"measurement": "composite z-score", "setting": "[4]", "value": "0.0306 (inactive)"}, {"measurement": "z-score", "setting": "[5]", "value": "1.26 (inactive)"}, {"measurement": "z-score", "setting": "[6]", "value": "0.506 (inactive)"}, {"measurement": "z-score", "setting": "[7]", "value": "0.578 (inactive)"}, {"measurement": "z-score", "setting": "[8]", "value": "0.509 (inactive)"}, {"measurement": "z-score", "setting": "[9]", "value": -3.09}, {"measurement": "composite z-score", "setting": "[10]", "value": 0.197}, {"measurement": "composite z-score", "setting": "[11]", "value": "0.935 (inactive)"}, {"measurement": "composite z-score", "setting": "XIP peptide (Xip251-270)", "value": 0.707}, {"measurement": "z-score", "setting": "[12]", "value": -1.96}, {"measurement": "z-score", "setting": "[13]", "value": "-0.0163 (inactive)"}, {"measurement": "z-score", "setting": "[14]", "value": "-0.0194 (inactive)"}, {"measurement": "z-score", "setting": "[15]", "value": "0.169 (inactive)"}]}, {"smiles": "[N-]=[N+]=NCc1ccccc1C[C@@]1(C(=O)NCCN2CCOCC2)N=C(c2ccc(OCCCO)cc2)O[C@@H]1c1ccccc1N=[N+]=[N-]", "values": [{"measurement": "z-score", "setting": "[1]", "value": -0.61}, {"measurement": "z-score", "setting": "[2]", "value": "-1.22 (inactive)"}, {"measurement": "z-score", "setting": "[3]", "value": "-0.37 (inactive)"}, {"measurement": "composite z-score", "setting": "[4]", "value": "0.699 (inactive)"}, {"measurement": "z-score", "setting": "[5]", "value": "0.124 (inactive)"}, {"measurement": "z-score", "setting": "[6]", "value": "-0.304 (inactive)"}, {"measurement": "z-score", "setting": "[7]", "value": "0.647 (inactive)"}, {"measurement": "z-score", "setting": "[8]", "value": "-0.456 (inactive)"}, {"measurement": "z-score", "setting": "[9]", "value": -0.0843}, {"measurement": "composite z-score", "setting": "[10]", "value": 0.318}, {"measurement": "composite z-score", "setting": "[11]", "value": "1.51 (inactive)"}, {"measurement": "composite z-score", "setting": "XIP peptide (Xip251-270)", "value": 0.767}, {"measurement": "z-score", "setting": "[12]", "value": -2.75}, {"measurement": "z-score", "setting": "[13]", "value": "-2.44 (inactive)"}, {"measurement": "z-score", "setting": "[14]", "value": "-0.402 (inactive)"}, {"measurement": "z-score", "setting": "[15]", "value": "-0.753 (inactive)"}]}, {"smiles": "COCCCNC(=O)[C@@]1(Sc2ccc(C)cc2)CC(=O)N(Cc2cc(C(F)(F)F)cc(C(F)(F)F)c2)[C@@H]1c1ccc(CO)cc1", "values": [{"measurement": "z-score", "setting": "[1]", "value": -0.092}, {"measurement": "z-score", "setting": "[2]", "value": "-0.138 (inactive)"}, {"measurement": "z-score", "setting": "[3]", "value": "-0.538 (inactive)"}, {"measurement": "composite z-score", "setting": "[4]", "value": "-0.669 (inactive)"}, {"measurement": "z-score", "setting": "[5]", "value": "0.158 (inactive)"}, {"measurement": "z-score", "setting": "[6]", "value": "-0.219 (inactive)"}, {"measurement": "z-score", "setting": "[7]", "value": "0.0881 (inactive)"}, {"measurement": "z-score", "setting": "[8]", "value": "0.231 (inactive)"}, {"measurement": "z-score", "setting": "[9]", "value": -0.368}, {"measurement": "composite z-score", "setting": "[10]", "value": -0.0571}, {"measurement": "composite z-score", "setting": "[11]", "value": "0.451 (inactive)"}, {"measurement": "composite z-score", "setting": "XIP peptide (Xip251-270)", "value": 0.634}, {"measurement": "z-score", "setting": "[12]", "value": -0.0611}, {"measurement": "z-score", "setting": "[13]", "value": "-0.737 (inactive)"}, {"measurement": "z-score", "setting": "[14]", "value": "0.155 (inactive)"}, {"measurement": "z-score", "setting": "[15]", "value": "0.0411 (inactive)"}]}, {"smiles": "C=C(C(=O)CC[C@H](OC(=O)c1cccnc1)c1ccc(CO)o1)C(C)C", "values": [{"measurement": "z-score", "setting": "[1]", "value": -0.499}, {"measurement": "z-score", "setting": "[2]", "value": "-1.02 (inactive)"}, {"measurement": "z-score", "setting": "[3]", "value": "-0.323 (inactive)"}, {"measurement": "composite z-score", "setting": "[4]", "value": "-3.18 (inactive)"}, {"measurement": "z-score", "setting": "[5]", "value": "0.354 (inactive)"}, {"measurement": "z-score", "setting": "[6]", "value": "-0.811 (inactive)"}, {"measurement": "z-score", "setting": "[7]", "value": "-0.645 (inactive)"}, {"measurement": "z-score", "setting": "[8]", "value": "-0.631 (inactive)"}, {"measurement": "z-score", "setting": "[9]", "value": -0.74}, {"measurement": "composite z-score", "setting": "[10]", "value": -0.187}, {"measurement": "composite z-score", "setting": "[11]", "value": "1.43 (inactive)"}, {"measurement": "composite z-score", "setting": "XIP peptide (Xip251-270)", "value": 0.62}, {"measurement": "z-score", "setting": "[12]", "value": 0.566}, {"measurement": "z-score", "setting": "[13]", "value": "-5.25 (inactive)"}, {"measurement": "z-score", "setting": "[14]", "value": "0.286 (inactive)"}, {"measurement": "z-score", "setting": "[15]", "value": "-0.0632 (inactive)"}]}, {"smiles": "CC(=O)N1Cc2ccccc2C[C@]2(N=C(c3ccc(OCCCO)cc3)O[C@@H]2c2ccccc2)C1=O", "values": [{"measurement": "z-score", "setting": "[1]", "value": -0.908}, {"measurement": "z-score", "setting": "[2]", "value": "-0.776 (inactive)"}, {"measurement": "z-score", "setting": "[3]", "value": "-2.6 (inactive)"}, {"measurement": "composite z-score", "setting": "[4]", "value": "-0.375 (inactive)"}, {"measurement": "z-score", "setting": "[5]", "value": "0.122 (inactive)"}, {"measurement": "z-score", "setting": "[6]", "value": "1.93 (inactive)"}, {"measurement": "z-score", "setting": "[7]", "value": "1.55 (inactive)"}, {"measurement": "z-score", "setting": "[8]", "value": "1 (inactive)"}, {"measurement": "z-score", "setting": "[9]", "value": -3.96}, {"measurement": "composite z-score", "setting": "[10]", "value": 0.247}, {"measurement": "composite z-score", "setting": "[11]", "value": "1.84 (inactive)"}, {"measurement": "composite z-score", "setting": "XIP peptide (Xip251-270)", "value": 0.836}, {"measurement": "z-score", "setting": "[12]", "value": -1.42}, {"measurement": "z-score", "setting": "[13]", "value": "-4.24 (inactive)"}, {"measurement": "z-score", "setting": "[14]", "value": "-0.151 (inactive)"}, {"measurement": "z-score", "setting": "[15]", "value": "-0.0442 (inactive)"}]}]}
